# PubChem BioAssay AID504834 (National Center for Advancing Translational Sciences (NCATS), 2011)
# Out of some 320,000 compounds screened, about 22,000 (6.9%) were called active. Entries that show only a call come without a potency. Roughly 27% stayed inconclusive and do not appear here. This excerpt belongs to a sample that is enriched for actives. Values without a mark were called inactive. The call rests on the fitted dose curve; in most records, active means well fitted inhibition curve with a large enough effect; inconclusive means small, poorly fitted or top-dose-only effect, or another doubt; inactive means no such curve, though single readings can be large or run the other way.
# Assay: Primary qHTS for delayed death inhibitors of the malarial parasite plastid, 96 hour incubation
# Details: P. falciparum luciferase reporter growth; series mostly up to 28.7 µM
# Outline: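 96 h incubation, 37 C, 5% CO2, of luciferase-reporter P. falciparum-infected RBCs (2% hematocrit, 0.05% parasitemia final) with test compounds; endpoint luminescence.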
# Potency means the concentration at half of the fitted maximal effect.
Compound,Potency,"activity change, negative = inhibition"
CC(CC(=O)Nc1ccc(F)cc1F)S(=O)(=O)c1ccc2c(c1)NC(=O)CO2 (stereo not given),6.57 µM (active),–
c1ccc(-c2cc(-c3nnc4sc(-c5ccccn5)nn34)[nH]n2)cc1,inactive,–
CCCCn1c(N)c(N(CC(C)C)C(=O)C2CSC3(C)CCC(=O)N23)c(=O)[nH]c1=O (stereo not given),inactive,–
COc1ccc(CNC(=O)C2CCN(S(C)(=O)=O)CC2)cc1,inactive,–
CCOc1ccc(CN2CCNC(=O)C2CC(=O)NCCCC2CCCC2)cc1 (stereo not given),13.1 µM (active),–
CCN(CC)S(=O)(=O)c1ccc(N2CCN(C)CC2)c(NC(=O)Nc2ccccc2F)c1,13.1 µM (active),–
Cc1ccc(S(=O)(=O)n2cccc2CO)cc1,inactive,–
CC1CN(C(=O)CCC(=O)NCc2cccnc2)c2ccccc2O1 (stereo not given),inactive,–
CCOc1ccccc1N1CCN(C(=S)Nc2ccc(S(N)(=O)=O)cc2)CC1,inactive,–
COc1ccc(NS(=O)(=O)c2cc(NC(=O)/C=C/c3cc(OC)c(OC)c(OC)c3)ccc2N2CCCCC2)cc1,2.08 µM (active),–
Cc1ccc(S(=O)(=O)NCC(=O)N2CCOCCOCCOCCOCC2)cc1,inactive,–
Cc1cc(C(=O)CSc2nc(N)cc(=O)[nH]2)c(C)n1Cc1ccco1,inactive,–
CCN(CC)C(=O)C1CCC(C)(C(=O)O)C1(C)C (stereo not given),inactive,–
O=C(NCCCn1ccnc1)c1cc(-c2ccccc2)on1,inactive,–
O=C(O)c1ccc(NC(=O)c2cn(-c3ccccc3)nc2-c2ccc(Cl)cc2)cc1,inactive,–
CC(C)C(NC(=O)c1c(F)cccc1F)C(=O)NCc1ccncc1 (stereo not given),inactive,–
O=C(COc1ccc(Cl)cc1)NCCC1=CCCCC1,inactive,–
Cc1nc2ccccc2cc1C(=O)N/N=C/c1ccc([N+](=O)[O-])cc1,inactive,–
O=C(c1n[nH]c2c1CCC2)N1CCCC(Nc2cccc(F)c2)C1 (stereo not given),inactive,–
C=CCN1CC(C)/C(=N\O)CC1C (stereo not given),inactive,–
NC(N)=N/N=C/c1ccc(Cl)c([N+](=O)[O-])c1,11.7 µM (active),–
CC(=O)c1c(C)[nH]c(C(=O)OCC(=O)Nc2c(C)n(C)n(-c3ccccc3)c2=O)c1C,inactive,–

Compound,Potency,"activity change, negative = inhibition"
Cn1nc(C(F)(F)F)cc1C(=O)O,inactive,–
O=C(NCc1ccc(Cl)cc1)NCc1ccc(Cl)cc1,inactive,–
COc1c(O)ccc2c1-c1c3c(cc4c1C(C2)N(C)CC4)OCO3 (stereo not given),inactive,–
O=C1CCNCCN1[C@H](CO)Cc1ccccc1,inactive,–
CCOc1ccc(OCc2ccc(C(=O)N(C)c3ccccc3)o2)cc1,inactive,–
CCOC(=O)c1ccccc1CN1C(=O)c2ccccc2S1(=O)=O,inactive,–
COc1ccccc1CCNS(=O)(=O)c1cn(C)nc1C,inactive,–
COc1ccc2c3c(c(=O)oc2c1)C1O[C@](CCCCN2C(=O)c4ccccc4C2=O)(Cc2c1ccc1ccccc21)O3,–,49.1% [at 5.75 µM]
CCc1cccc(NC(=O)COC(=O)c2cc(=O)c3ccccc3o2)c1,inactive,–
Cc1ccc(-c2noc(-c3ccccc3C(=O)NCC3CCCO3)n2)cc1 (stereo not given),inactive,–
COCCn1c(C)cc(C(=O)COC(=O)CNC(=O)c2ccco2)c1C,inactive,–
Cc1ccc(C)c(OCC(=O)NNC(=O)C2CCC2)c1,inactive,–
CCCNC(=O)c1onc(CSc2ccc(F)cc2)c1C(=O)NC(C)C,11.7 µM (active),–
Cc1ccc(NC(=O)CN2CCc3ccccc3C2)cc1C,inactive,–
COc1ccc(-c2cc(C(=O)N(C)Cc3ccccc3)c3ccccc3n2)cc1,inactive,–
CC(C)(CNCC(O)c1ccccc1)N1CCOCC1 (stereo not given),5.86 µM (active),–
COc1ccc(CN2CCN(c3ccccc3F)CC2)c(OC)c1,inactive,–
Cc1cc(C)c(S(=O)(=O)N2CCCC2CNC(=O)c2ccc3c(c2)OCO3)c(C)c1 (stereo not given),11.7 µM (active),–
CC(=O)N1CCN(C(=O)c2cc(-c3ccc(C)o3)nc3ccccc23)CC1,inactive,–
C[C@H](NC(=O)c1nc[nH]c1C(=O)NCC(=O)OC(C)(C)C)C(=O)OCc1ccccc1,inactive,–
CC(C)(C)c1ccc(CN2C(=O)c3ccccc3S2(=O)=O)cc1,inactive,–
Cc1ccc(N2CC(C(=O)NCCS(=O)(=O)N3CCN(c4ccccc4)CC3)CC2=O)cc1 (stereo not given),inactive,–

Compound,Potency,"activity change, negative = inhibition"
O=C(Cc1cccc2ccccc12)NNC(=O)Nc1ccc(Cl)cc1,inactive,–
O=C(Nn1cnnc1)c1cc(Cl)ccc1Cl,inactive,–
CCc1nn(CCCC(=O)NC(C)c2ccccc2)c(=O)c2cc3occc3n12 (stereo not given),inactive,–
COc1ccc(C)cc1Nc1n[n+](-c2ccccc2)c(-c2cccc(Cl)c2Cl)s1,13.1 µM (active),–
CCc1sc(C(=O)N2CCN(CC(=O)Nc3cccc(F)c3)CC2)cc1C,inactive,–
CN(Cc1nc2ccccc2s1)C(=O)c1ccc(F)cc1,inactive,–
Cc1ncoc1C(=O)NCCC(c1ccccc1)c1ccccc1,inactive,–
CC(CCc1ccccc1)NC(=O)COC(=O)c1ccc(F)cc1 (stereo not given),inactive,–
C/C(=C/c1ccccc1)C(=O)N1CCN(c2ccccc2)CC1,inactive,–
O=C(Nc1ccc(O)cc1)c1ccc(NC(=O)c2ccco2)cc1,inactive,–
CC(=O)C[C@@H](O)CC(=O)[C@H]1OC(=O)CCCCCCc2ccccc21,inactive,–
CCOC(=O)c1cc(C(=O)Nc2ccc(S(=O)(=O)Nc3ccc(OC)cc3)cc2)nn1C,11.7 µM (active),–
O=C(COC(=O)c1ccc([N+](=O)[O-])cc1Cl)NC(=O)c1ccccc1,inactive,–
Nc1nc(SCC(=O)Nc2cc(C(F)(F)F)ccc2Cl)[nH]c(=O)c1NC(=O)c1ccco1,inactive,–
Cc1ccc(-c2nc(-c3cccnc3)sc2CC(=O)Nc2ccc(C)c(Cl)c2)cc1,11.7 µM (active),–
CS(=O)(=O)c1ccc(Cl)c(NC(=O)COC(=O)c2ncc(Cl)c(Cl)c2Cl)c1,inactive,–
CCOc1ccccc1NC(=S)N1CCN(c2cccc(C)c2C)CC1,1.65 µM (active),–
NC(=O)CN1CCCC1c1ccc2c(c1)OCCO2 (stereo not given),inactive,–
COc1cc(NC(=S)N2CCCC(C)C2)c(OC)cc1Cl (stereo not given),inactive,–
O=C(Nc1ccccc1N1CCN(C(=O)c2ccccc2)CC1)c1ccco1,inactive,–
COc1cccc(N2CC(NS(=O)(=O)c3ccc(Cl)cc3)CC2=O)c1 (stereo not given),inactive,–
